Hits are enriched below; roughly 5.1% of the tested compounds scored in any of these assays.
S1P4 ag – human S1P4 receptor agonism. O95977. S1P4-expressing cell line, agonist reporter assay. activation, % at 4.98 µM. hit rate 0.35% among 220,000. AID 1509; in the data active = activation above about 11%
Target sequence (O95977 whole entry, looked up): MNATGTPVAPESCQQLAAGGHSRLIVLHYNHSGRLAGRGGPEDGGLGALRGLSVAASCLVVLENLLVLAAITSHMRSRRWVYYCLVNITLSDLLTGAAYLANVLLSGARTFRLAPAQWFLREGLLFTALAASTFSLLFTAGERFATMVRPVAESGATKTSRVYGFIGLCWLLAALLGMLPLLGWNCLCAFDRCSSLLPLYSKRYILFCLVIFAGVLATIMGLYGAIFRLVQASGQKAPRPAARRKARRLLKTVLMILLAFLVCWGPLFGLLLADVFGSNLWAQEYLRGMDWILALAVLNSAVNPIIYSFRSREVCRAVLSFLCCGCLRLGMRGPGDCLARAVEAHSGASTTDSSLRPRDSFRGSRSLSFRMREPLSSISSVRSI
Cl transport mod – modulators of human KCC2 chloride dependent transport; KCC2 cells, thallium flux FluoZin-2 fluorescence; B-score of Tl+ flux slope (higher = more flux/activation; lower = inhibition) at 10 µM; hit rate 2.2% among 190,000; AID 1456;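 active = thallium flux slope and its plate-corrected score both differing from the plate sample mean at a set confidence after two filtering rounds, in either direction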;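 note: slope of fluorescence scaled to starting intensity during 10 to 20 s after thallium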
S1P4 antag – human S1P4 receptor antagonism | O95977 | S1P4-expressing cells, antagonist mode, reporter read-out | inhibition, % at 4.98 µM | hit rate 0.26% among 220,000 | AID 1510; in the data active = inhibition above about 29%
ROMK primary – modulators of human ROMK potassium channel; Tet-inducible ROMK, thallium flux fluorescence; actives lie on both sides; P48048; hit rate 2% among 130,000; B-score at 10 µM;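 active = signal ratio slope over the read window, or its plate-corrected B-score, at least 3 SD from the plate mean, either direction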;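 note: B-score of the F/F0 ratio slope over 7 to 12 s after thallium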
RAM inhibit – blocks the yeast RAM network | S. cerevisiae dse1pr::URA3 reporter, 5-FOA growth OD615, 2 d; analog-sensitive cbk1-as2 kinase mutant strain | inhibition, % at 50 µM | hit rate 1.8% among 190,000 | AID 868;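 active = inhibition above a set limit, 3 SD over mean compound inhibition, cut at about 8.4% in these data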;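 note: inhibition rescues growth on 5-FOA so higher OD means more RAM inhibition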
S1P3 antag – antagonists of human S1P3 receptor. CHO S1P3 NFAT-BLA reporter, FRET fluorescence, antagonist mode. AID 485. hit rate 0.27% among 170,000. inhibition, % at 4.98 µM. Q99500;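 active = inhibition above the plate cutoff, the mean inhibition of test wells on that plate plus 3 SD, cut at about 28% in these data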;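 note: cells challenged with S1P at its EC80 of 0.8 µM; blue over green emission ratio from cleaved BLA substrate after 4 h stimulation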
S1P4 agonist cf – confirmation of human S1P4 receptor agonists | shares compounds with S1P4 ag | S1P4 agonist cell-based reporter assay | activation, % at 4.98 µM | hit rate 7% among 740; in the data active = activation above about 12%
S1P1 agonist – counter-screen for S1P4 agonists: agonists of human S1P1 | activation, % at 4.98 µM | hit rate 4% among 740 | S1P1 agonist cell-based assay, activation | shares compounds with S1P4 ag | AID 1563; in the data active = activation above about 21%
Of the large screens only hits and unclear results are named; the others gave an inactive call (follow-up assays come after a bar, where shown).

O=C(CCCN1C(=O)/C(=C/c2ccccc2Cl)SC1=S)NNC(=O)c1ccccc1	S1P4 ag 18.3 | S1P4 agonist cf inactive | S1P1 agonist inactive
CC(=O)NCCCc1nc2ccccc2n1Cc1c(F)cccc1Cl	S1P4 ag 51.9 (no result: ROMK primary, RAM inhibit) | S1P4 agonist cf inactive | S1P1 agonist inactive
O=C(CSc1ccc(-c2cccs2)nn1)Nc1ccccc1	S1P4 ag 34.6 | S1P4 agonist cf inactive | S1P1 agonist inactive
O=C(COc1ccc(Cl)cc1Cl)NCc1ccncc1	none (no result: ROMK primary)
CC/C(O)=C1\C(=O)CC(c2ccccc2)CC1=NC(C)C (stereo not given)	none
CCC1CCc2c(sc3nc(SCC(=O)NCc4ccco4)n(-c4ccccc4)c(=O)c23)C1 (stereo not given)	none (no result: S1P3 antag)
O=C(Cc1ccc(Cl)cc1Cl)Nc1ccc(OC(F)F)c(Cl)c1	none (no result: ROMK primary)
O=[N+]([O-])c1ccc(COc2ccc(-c3[nH]ncc3-c3ccc(Cl)cc3)c(O)c2)cc1	S1P4 ag 113.8 (no result: ROMK primary) | S1P4 agonist cf inactive | S1P1 agonist inactive
O=C(CN1c2ccccc2Sc2ccccc21)NNC(=S)Nc1ccc(Cl)cc1	S1P4 ag 94.1 (no result: RAM inhibit) | S1P4 agonist cf inactive | S1P1 agonist inactive
COc1ccc(O)c(C(=O)c2coc(=N)c(C(=O)Nc3ccc(SC(F)F)cc3)c2)c1	none
CSC1=C(C#N)C(=O)NC(c2ccc(Cl)cc2)S1 (stereo not given)	none (no result: RAM inhibit)
O=C(COc1ccccc1)NCc1cccs1	S1P4 ag 14.0 (no result: ROMK primary, S1P3 antag) | S1P4 agonist cf inactive | S1P1 agonist inactive
CCn1c(=O)c(-c2nc3ccccc3[nH]2)c(O)c2ccccc21	S1P4 ag 35.4 | S1P4 agonist cf inactive | S1P1 agonist inactive
CCOC(=O)c1c(-c2ccccc2)csc1NC(=O)CCN1CCOCC1	none
CCN(CC)S(=O)(=O)c1ccc(C(=O)NNc2nc(-c3ccccc3)c3cc(Br)ccc3n2)cc1	S1P4 ag 13.5 (no result: ROMK primary) | S1P4 agonist cf inactive | S1P1 agonist inactive
CC(=C\C(=O)O)/C(=C\c1cccc2ccccc12)C(=O)O	none (no result: RAM inhibit)
CC(C(=O)O)N1C(=O)/C(=C/C=C/c2ccco2)SC1=S (stereo not given)	none (no result: ROMK primary, S1P3 antag)
CC(C)c1cc(C(F)(F)F)n2nc(C(=O)Nc3ccc(-n4cnnn4)cc3)cc2n1	none (no result: ROMK primary, RAM inhibit)
CN=C1S/C(=C\c2cc(C)n(-c3ccccc3F)c2C)C(=O)N1C	S1P4 ag 58.5 (no result: Cl transport mod, S1P3 antag) | S1P4 agonist cf 89.3 | S1P1 agonist 72.2
CCc1ccc(NC(=O)N(CCN2CCOCC2)C2CCN(C(C)=O)CC2)cc1	S1P4 ag 16.2 (no result: Cl transport mod) | S1P4 agonist cf inactive | S1P1 agonist inactive
O=C(O)c1cccc(C(=O)c2cccc(C(=O)O)c2)c1	S1P4 ag 41.1 | S1P4 agonist cf inactive | S1P1 agonist inactive
Cc1c([N+](=O)[O-])c(C/C=N/O)nn1C	none (no result: ROMK primary, RAM inhibit)
COc1cccc(C(=O)NNC(=O)Cc2cccs2)c1	S1P4 ag 23.9 (no result: ROMK primary) | S1P4 agonist cf inactive | S1P1 agonist inactive
CS(=O)(=O)N1CCC(C(=O)N2CCc3ccccc3C2)CC1	none (no result: ROMK primary)
CN(CCN(C)C(C)(C)C)C(=O)C(c1ccccc1)c1ccccc1	none (no result: ROMK primary, RAM inhibit)
Cc1cccc(C)c1N(Cc1ccccc1F)S(C)(=O)=O	S1P4 ag 32.9 | S1P4 agonist cf inactive | S1P1 agonist inactive
Clc1ccc(C2=NN(c3ccccc3)C(c3ccco3)C2)cc1 (stereo not given)	S1P4 ag 20.4 (no result: ROMK primary, RAM inhibit) | S1P4 agonist cf 14.2 | S1P1 agonist 30.3
NS(=O)(=O)c1ccc(NC(=O)COc2ccc(C(=O)c3ccc(F)cc3)cc2)cc1	none (no result: ROMK primary, RAM inhibit)
CCCOc1ccc(NC(=O)c2c(-c3ccccc3)noc2C)cc1	none (no result: ROMK primary)
O=C(CSc1nc2[nH]ncc2c(=O)n1-c1ccc(Cl)c(Cl)c1)NCc1ccccc1Cl	none
O=C(CSC(=S)N1CCSCC1)c1ccccc1	S1P4 ag 53.0 | S1P4 agonist cf inactive | S1P1 agonist inactive
O=[N+]([O-])c1cccc(NC(=S)NCCc2ccccc2)c1	S1P4 ag 20.3 (no result: ROMK primary) | S1P4 agonist cf inactive | S1P1 agonist inactive
Cc1cc(C)n(-c2nc3ccccc3nc2N2CCCC2)n1	S1P4 ag 87.5 (no result: ROMK primary, S1P3 antag) | S1P4 agonist cf inactive | S1P1 agonist inactive
COc1ccc(CNC(=S)NC2CCCC2)cc1	S1P4 ag 11.5 (no result: ROMK primary) | S1P4 agonist cf inactive | S1P1 agonist inactive
